{
  "source": "paper PMC7862700",
  "about": "“An all-to-all approach to the identification of sequence-specific readers for epigenetic DNA modifications on cytosine”",
  "experiment_in_all_cases": "DAPPL (digital affinity profiling via proximity ligation, sequencing); 10 mM Tris-HCl pH 7.5, 50 mM NaCl, 1 mM DTT, 4% glycerol, room temperature, 30 min; GST-TFs on glutathione beads, 16-mer random dsDNA library, 0.1% formaldehyde crosslink after washing; high values mean tight binding",
  "conditions_in_all_cases": "protein: recombinant; tags: N-terminal GST; dsDNA, one strand shown",
  "key": {"FEV": {"target": "T1, FEV (Homo sapiens, UniProt Q99581 1-238)", "T1 sequence": "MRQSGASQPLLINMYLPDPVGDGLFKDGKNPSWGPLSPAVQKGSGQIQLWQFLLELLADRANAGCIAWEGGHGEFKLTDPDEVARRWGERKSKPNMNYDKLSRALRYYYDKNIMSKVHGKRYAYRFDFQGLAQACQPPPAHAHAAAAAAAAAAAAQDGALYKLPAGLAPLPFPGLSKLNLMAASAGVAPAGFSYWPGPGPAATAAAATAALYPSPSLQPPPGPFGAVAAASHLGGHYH", "procedure,_shortened": "(§1)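 In yeast, human transcription factors were expressed with a GST fusion, then pulled down on glutathione beads and given DNA barcodes. Pooled with a tag-only sample, they were exposed to 200 nmole of a 16-mer random double-stranded DNA library (Tris/NaCl/DTT/glycerol buffer, room temperature, 30 min), washed, crosslinked with 0.1% formaldehyde, proximity-ligated using BsaI/T4 ligase for 1 h at 37 °C, PCR-amplified and read on an Illumina NextSeq500. Each hexamer's frequency of reads for a factor, divided by the matching frequency for the tag-only sample, gives the binding signal.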"}, "ETV5": {"target": "ETV5 (Homo sapiens, UniProt P41161 1-510)", "sequence (P41161 whole entry)": "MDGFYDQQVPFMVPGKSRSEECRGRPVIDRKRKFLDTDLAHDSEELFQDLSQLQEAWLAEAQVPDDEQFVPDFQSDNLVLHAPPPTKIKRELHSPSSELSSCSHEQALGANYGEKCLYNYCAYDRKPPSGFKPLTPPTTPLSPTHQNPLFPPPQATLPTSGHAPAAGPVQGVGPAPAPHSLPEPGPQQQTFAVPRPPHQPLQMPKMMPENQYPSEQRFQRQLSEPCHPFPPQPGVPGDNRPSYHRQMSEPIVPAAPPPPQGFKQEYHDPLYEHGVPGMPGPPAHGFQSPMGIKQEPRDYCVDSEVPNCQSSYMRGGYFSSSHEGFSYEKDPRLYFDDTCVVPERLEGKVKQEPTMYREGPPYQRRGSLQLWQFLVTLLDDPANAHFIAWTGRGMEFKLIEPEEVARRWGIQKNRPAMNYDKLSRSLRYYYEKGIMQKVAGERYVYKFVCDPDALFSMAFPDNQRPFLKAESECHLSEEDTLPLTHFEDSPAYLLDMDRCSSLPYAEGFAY", "procedure,_shortened": "as §1"}, "SPIC": {"target": "T2, SPIC (Homo sapiens, UniProt Q8N5J4 1-248)", "T2 sequence": "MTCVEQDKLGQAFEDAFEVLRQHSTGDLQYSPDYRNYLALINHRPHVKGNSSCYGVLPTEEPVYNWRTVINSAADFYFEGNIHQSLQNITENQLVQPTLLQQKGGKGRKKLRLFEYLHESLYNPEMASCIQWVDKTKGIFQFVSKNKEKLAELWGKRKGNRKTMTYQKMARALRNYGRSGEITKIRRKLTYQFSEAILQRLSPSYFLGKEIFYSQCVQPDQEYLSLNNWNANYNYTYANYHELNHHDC", "procedure,_shortened": "as §1"}, "ELF4": {"target": "ELF4 (Homo sapiens, UniProt Q99607 1-663)", "sequence (Q99607 whole entry)": "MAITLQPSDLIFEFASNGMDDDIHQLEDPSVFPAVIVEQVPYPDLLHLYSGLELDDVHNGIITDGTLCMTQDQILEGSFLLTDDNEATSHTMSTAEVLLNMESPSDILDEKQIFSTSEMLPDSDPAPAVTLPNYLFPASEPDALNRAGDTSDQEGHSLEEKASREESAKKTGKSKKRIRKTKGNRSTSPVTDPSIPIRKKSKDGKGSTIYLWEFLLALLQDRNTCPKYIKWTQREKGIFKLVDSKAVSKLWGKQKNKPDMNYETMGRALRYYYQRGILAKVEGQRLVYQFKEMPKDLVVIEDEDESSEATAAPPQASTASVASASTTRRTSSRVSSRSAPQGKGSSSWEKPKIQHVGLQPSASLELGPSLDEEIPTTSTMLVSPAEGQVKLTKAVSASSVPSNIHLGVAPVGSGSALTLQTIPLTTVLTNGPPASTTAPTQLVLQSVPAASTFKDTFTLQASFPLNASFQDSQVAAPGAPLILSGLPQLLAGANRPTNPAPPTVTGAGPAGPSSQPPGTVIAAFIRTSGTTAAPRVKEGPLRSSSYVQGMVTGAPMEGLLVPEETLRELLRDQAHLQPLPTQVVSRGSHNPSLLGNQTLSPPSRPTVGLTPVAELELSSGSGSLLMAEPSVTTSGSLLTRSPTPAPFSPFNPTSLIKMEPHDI", "procedure,_shortened": "as §1"}, "ELK4": {"target": "T3, ELK4 (Homo sapiens, UniProt P28324-2 1-405)", "T3 sequence": "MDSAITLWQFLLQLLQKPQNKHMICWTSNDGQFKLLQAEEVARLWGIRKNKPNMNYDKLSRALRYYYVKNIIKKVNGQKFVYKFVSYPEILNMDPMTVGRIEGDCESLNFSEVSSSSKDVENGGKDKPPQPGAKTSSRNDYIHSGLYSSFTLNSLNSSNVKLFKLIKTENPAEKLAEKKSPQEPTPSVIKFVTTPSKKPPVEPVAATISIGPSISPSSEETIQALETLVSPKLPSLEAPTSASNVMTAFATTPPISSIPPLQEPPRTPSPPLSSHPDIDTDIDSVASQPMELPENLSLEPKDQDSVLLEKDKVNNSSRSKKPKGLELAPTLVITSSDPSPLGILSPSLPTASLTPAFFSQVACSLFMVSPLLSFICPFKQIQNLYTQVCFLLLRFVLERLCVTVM", "procedure,_shortened": "as §1"}, "ELF3": {"target": "T4, ELF3 (Homo sapiens, UniProt P78545 1-371)", "T4 sequence": "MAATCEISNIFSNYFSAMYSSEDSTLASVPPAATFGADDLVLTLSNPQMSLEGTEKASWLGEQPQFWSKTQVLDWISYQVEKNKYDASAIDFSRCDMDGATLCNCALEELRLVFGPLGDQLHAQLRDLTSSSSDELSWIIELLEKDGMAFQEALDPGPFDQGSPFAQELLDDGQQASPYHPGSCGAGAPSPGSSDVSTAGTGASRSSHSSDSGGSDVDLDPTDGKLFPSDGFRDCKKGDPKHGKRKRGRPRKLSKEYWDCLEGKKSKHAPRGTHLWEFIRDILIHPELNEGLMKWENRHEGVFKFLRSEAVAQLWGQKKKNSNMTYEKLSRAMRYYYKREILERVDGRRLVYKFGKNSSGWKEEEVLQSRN", "procedure,_shortened": "as §1"}, "CRX": {"target": "CRX (Homo sapiens, UniProt O43186 1-299)", "sequence (O43186 whole entry)": "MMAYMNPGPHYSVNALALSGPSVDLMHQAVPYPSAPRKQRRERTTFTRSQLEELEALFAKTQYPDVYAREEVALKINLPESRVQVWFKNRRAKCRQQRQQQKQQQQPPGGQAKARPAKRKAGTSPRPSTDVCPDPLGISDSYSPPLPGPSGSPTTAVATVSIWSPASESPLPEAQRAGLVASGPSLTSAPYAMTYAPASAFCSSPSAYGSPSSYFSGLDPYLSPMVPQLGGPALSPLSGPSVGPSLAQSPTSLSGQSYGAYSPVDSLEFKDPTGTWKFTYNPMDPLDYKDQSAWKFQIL", "procedure,_shortened": "as §1"}, "ETV1": {"target": "ETV1 (Homo sapiens, UniProt P50549 1-477)", "sequence (P50549 whole entry)": "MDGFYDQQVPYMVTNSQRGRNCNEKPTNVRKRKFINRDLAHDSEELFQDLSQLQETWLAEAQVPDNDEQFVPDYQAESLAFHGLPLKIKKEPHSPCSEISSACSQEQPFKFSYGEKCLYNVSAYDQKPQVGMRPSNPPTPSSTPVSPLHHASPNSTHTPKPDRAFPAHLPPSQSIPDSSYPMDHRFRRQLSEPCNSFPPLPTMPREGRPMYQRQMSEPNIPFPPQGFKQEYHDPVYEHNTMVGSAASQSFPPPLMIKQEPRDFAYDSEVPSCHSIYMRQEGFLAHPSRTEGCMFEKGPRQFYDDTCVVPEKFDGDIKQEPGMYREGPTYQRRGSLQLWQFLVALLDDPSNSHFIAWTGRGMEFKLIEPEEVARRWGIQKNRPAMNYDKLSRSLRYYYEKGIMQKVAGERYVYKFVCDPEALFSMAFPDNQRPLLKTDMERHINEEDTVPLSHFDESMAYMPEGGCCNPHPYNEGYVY", "procedure,_shortened": "as §1"}, "ERF": {"target": "T5, ERF (Homo sapiens, UniProt P50548 1-548)", "T5 sequence": "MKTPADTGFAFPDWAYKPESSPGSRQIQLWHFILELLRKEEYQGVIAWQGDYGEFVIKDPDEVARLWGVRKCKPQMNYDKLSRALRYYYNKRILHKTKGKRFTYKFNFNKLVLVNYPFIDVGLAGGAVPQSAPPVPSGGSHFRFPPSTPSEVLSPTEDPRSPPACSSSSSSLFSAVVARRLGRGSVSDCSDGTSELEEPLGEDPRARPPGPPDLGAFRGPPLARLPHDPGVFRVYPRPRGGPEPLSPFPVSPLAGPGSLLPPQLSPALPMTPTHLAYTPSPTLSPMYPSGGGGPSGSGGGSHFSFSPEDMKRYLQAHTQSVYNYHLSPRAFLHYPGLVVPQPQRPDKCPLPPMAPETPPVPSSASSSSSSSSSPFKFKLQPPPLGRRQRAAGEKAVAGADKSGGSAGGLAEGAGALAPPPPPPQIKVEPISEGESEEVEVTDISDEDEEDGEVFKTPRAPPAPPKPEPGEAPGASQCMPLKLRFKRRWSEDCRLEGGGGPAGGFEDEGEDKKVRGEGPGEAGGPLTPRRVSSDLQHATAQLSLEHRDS", "procedure,_shortened": "as §1"}, "ETV3L": {"target": "T6, ETV3L (Homo sapiens, UniProt Q6ZN32 1-361)", "T6 sequence": "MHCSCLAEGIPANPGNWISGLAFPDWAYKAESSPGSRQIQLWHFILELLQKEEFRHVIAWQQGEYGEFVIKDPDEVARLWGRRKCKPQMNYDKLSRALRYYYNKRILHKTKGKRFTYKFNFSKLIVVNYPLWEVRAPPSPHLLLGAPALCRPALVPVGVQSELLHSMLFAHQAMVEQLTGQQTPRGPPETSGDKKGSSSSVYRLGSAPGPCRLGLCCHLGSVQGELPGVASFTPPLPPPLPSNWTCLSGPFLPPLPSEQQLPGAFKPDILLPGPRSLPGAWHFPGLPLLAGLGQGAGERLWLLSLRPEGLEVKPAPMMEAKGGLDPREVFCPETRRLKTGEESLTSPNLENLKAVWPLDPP", "procedure,_shortened": "as §1"}, "ETS2": {"target": "T7, ETS2 (Homo sapiens, UniProt P15036 1-469)", "T7 sequence": "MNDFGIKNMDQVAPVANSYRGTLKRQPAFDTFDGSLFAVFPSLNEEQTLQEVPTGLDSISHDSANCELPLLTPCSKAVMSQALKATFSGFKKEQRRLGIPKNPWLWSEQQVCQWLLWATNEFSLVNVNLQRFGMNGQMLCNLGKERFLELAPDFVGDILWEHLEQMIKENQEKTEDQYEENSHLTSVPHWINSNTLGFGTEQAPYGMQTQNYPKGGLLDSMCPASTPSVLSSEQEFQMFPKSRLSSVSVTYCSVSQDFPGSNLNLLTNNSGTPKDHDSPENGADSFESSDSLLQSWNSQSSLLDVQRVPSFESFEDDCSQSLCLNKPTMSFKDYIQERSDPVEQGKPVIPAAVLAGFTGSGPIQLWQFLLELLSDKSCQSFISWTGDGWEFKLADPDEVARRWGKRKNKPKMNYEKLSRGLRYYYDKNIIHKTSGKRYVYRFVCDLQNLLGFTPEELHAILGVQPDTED", "procedure,_shortened": "as §1"}, "SPDEF": {"target": "T8, SPDEF (Homo sapiens, UniProt O95238 1-335)", "T8 sequence": "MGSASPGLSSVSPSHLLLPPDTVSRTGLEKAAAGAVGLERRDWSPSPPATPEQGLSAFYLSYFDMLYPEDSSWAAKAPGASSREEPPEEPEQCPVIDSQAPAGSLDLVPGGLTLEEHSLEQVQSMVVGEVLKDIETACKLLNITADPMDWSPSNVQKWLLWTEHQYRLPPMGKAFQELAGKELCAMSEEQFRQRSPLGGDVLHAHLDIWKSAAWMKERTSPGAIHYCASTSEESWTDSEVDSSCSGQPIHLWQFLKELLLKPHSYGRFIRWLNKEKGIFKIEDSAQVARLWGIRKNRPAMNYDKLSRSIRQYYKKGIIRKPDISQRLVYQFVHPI", "procedure,_shortened": "as §1"}, "ETV7": {"target": "T9, ETV7 (Homo sapiens, UniProt Q9Y603 1-341)", "T9 sequence": "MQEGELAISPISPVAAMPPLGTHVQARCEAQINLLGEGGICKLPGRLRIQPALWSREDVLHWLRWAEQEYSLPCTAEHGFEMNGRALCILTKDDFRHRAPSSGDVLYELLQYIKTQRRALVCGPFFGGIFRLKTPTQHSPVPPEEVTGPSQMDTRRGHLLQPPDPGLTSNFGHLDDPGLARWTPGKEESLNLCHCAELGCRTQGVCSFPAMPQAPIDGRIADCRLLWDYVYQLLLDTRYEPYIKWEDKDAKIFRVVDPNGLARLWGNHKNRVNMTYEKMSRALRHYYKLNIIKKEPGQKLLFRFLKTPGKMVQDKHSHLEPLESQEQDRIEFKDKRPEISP", "procedure,_shortened": "as §1"}, "ELF5": {"target": "T10, ELF5 (Homo sapiens, UniProt Q9UKW6-2 1-255)", "T10 sequence": "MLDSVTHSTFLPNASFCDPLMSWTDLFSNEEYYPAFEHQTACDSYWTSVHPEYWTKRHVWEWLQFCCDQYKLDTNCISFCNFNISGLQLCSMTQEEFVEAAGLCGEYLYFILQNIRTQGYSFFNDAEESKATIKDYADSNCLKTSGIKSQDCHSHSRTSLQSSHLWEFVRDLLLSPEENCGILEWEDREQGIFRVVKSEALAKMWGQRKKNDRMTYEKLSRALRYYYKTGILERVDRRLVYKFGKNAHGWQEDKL", "procedure,_shortened": "as §1"}, "ETV3": {"target": "T11, ETV3 (Homo sapiens, UniProt P41162-2 1-143)", "T11 sequence": "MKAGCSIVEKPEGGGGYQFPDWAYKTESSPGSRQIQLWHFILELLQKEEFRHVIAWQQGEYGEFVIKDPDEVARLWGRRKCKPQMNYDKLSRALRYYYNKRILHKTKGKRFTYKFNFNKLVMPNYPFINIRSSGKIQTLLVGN", "procedure,_shortened": "as §1"}, "ETV6": {"target": "ETV6 (Homo sapiens, UniProt P41212 1-452)", "sequence (P41212 whole entry)": "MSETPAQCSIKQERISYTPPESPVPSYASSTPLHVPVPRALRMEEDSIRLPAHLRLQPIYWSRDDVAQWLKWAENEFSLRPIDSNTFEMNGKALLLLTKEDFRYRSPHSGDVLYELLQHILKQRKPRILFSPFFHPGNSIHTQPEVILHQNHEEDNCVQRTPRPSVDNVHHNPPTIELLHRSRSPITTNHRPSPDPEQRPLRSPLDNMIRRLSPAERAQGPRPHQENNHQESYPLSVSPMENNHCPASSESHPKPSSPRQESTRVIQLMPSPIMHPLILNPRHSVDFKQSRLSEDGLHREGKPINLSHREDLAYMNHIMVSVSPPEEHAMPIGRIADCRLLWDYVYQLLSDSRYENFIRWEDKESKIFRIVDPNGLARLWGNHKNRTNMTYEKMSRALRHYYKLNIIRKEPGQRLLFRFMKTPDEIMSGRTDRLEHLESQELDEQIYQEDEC", "procedure,_shortened": "as §1"}},
  "data": [
    {"sequence": "ATATGA", "values": [
      {"measurement": "binding signal", "setting": "FEV", "result": "1.03 fold enrichment (6-mer frequency, TF over GST control)"},
      {"measurement": "binding signal", "setting": "ETV5", "result": "1.11 fold enrichment (6-mer frequency, TF over GST control)"},
      {"measurement": "binding signal", "setting": "SPIC", "result": "1.16 fold enrichment (6-mer frequency, TF over GST control)"},
      {"measurement": "binding signal", "setting": "ELF4", "result": "1.1 fold enrichment (6-mer frequency, TF over GST control)"},
      {"measurement": "binding signal", "setting": "ELK4", "result": "1.19 fold enrichment (6-mer frequency, TF over GST control)"},
      {"measurement": "binding signal", "setting": "ELF3", "result": "1.1 fold enrichment (6-mer frequency, TF over GST control)"},
      {"measurement": "binding signal", "setting": "CRX", "result": "1.02 fold enrichment (6-mer frequency, TF over GST control)"},
      {"measurement": "binding signal", "setting": "ETV1", "result": "1.05 fold enrichment (6-mer frequency, TF over GST control)"},
      {"measurement": "binding signal", "setting": "ERF", "result": "1.13 fold enrichment (6-mer frequency, TF over GST control)"},
      {"measurement": "binding signal", "setting": "ETV3L", "result": "1.14 fold enrichment (6-mer frequency, TF over GST control)"},
      {"measurement": "binding signal", "setting": "ETS2", "result": "1.09 fold enrichment (6-mer frequency, TF over GST control)"},
      {"measurement": "binding signal", "setting": "SPDEF", "result": "1.05 fold enrichment (6-mer frequency, TF over GST control)"},
      {"measurement": "binding signal", "setting": "ETV7", "result": "1.12 fold enrichment (6-mer frequency, TF over GST control)"},
      {"measurement": "binding signal", "setting": "ELF5", "result": "1.1 fold enrichment (6-mer frequency, TF over GST control)"},
      {"measurement": "binding signal", "setting": "ETV3", "result": "1.08 fold enrichment (6-mer frequency, TF over GST control)"},
      {"measurement": "binding signal", "setting": "ETV6", "result": "1.06 fold enrichment (6-mer frequency, TF over GST control)"}
    ]}
  ]
}
